Laboratory results taken from PubChem BioAssay AID1159580 (chemical genetic matrix, 2015).
The whole screen tested about 5,500 compounds, of which about 2,000 (36%) were called active. Another 18% or so got no clear call; they are omitted. No stated cut-off is given here; in the data, active means normalized growth mostly below about 0.91 (no sharp cut-off); inconclusive means no clear call, values can overlap the other calls; inactive means mostly above about 0.92. This is one part of the list.

Experiment: chemical genetic growth profiling, strain panel (AID 1159580);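 further: tested at 20 µM; growth read once vehicle control cultures reached saturation at 30 °C; 1 = growth at the plate median or of vehicle wells; lower values mean less growth of the strain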
Details: growth OD
[1] = S. cerevisiae deletion strains, locus YAL013W, strain DEP1, hits give low values
[2] = S. cerevisiae deletion strains, locus YBR229C, strain ROT2, hits give low values
[3] = S. cerevisiae deletion strains, locus YCL061C, strain MRC1, hits give low values
[4] = S. cerevisiae deletion strains, locus YDL101C, strain DUN1, hits give low values
[5] = S. cerevisiae deletion strains, locus YDR150W, strain NUM1, hits give low values
[6] = S. cerevisiae deletion strains, locus YEL061C, strain CIN8, hits give low values
[7] = S. cerevisiae deletion strains, locus YGR078C, strain PAC10, hits give low values
[8] = S. cerevisiae deletion strains, locus YHR030C, strain SLT2, hits give low values
[9] = S. cerevisiae deletion strains, locus YHR087W, strain rtc3, hits give low values
[10] = S. cerevisiae deletion strains, locus YJL187C, strain SWE1, hits give low values
[11] = S. cerevisiae deletion strains, locus YJR043C, strain POL32, hits give low values
[12] = S. cerevisiae deletion strains, locus YJR075W, strain HOC1, hits give low values
[13] = S. cerevisiae deletion strains, locus YLR039C, strain RIC1, hits give low values
[14] = S. cerevisiae deletion strains, locus YLR058C, strain SHM2 (second series), hits give low values
[15] = S. cerevisiae deletion strains, locus YLR085C, strain ARP6, hits give low values
[16] = S. cerevisiae deletion strains, locus YLR262C, strain YPT6, hits give low values
[17] = S. cerevisiae deletion strains, locus YML094W, strain GIM5, hits give low values
[18] = S. cerevisiae deletion strains, locus YMR219W, strain ESC1, hits give low values
[19] = S. cerevisiae deletion strains, locus YMR263W, strain SAP30, hits give low values
[20] = S. cerevisiae deletion strains, locus YMR307W, strain GAS1, hits give low values
[21] = S. cerevisiae deletion strains, locus YNL153C, strain GIM3, hits give low values
[22] = S. cerevisiae deletion strains, locus YNL298W, strain CLA4 (second series), hits give low values
[23] = S. cerevisiae deletion strains, locus YNL322C, strain KRE1, hits give low values
[24] = S. cerevisiae deletion strains, locus YNR030W, strain Alg12, hits give low values
[25] = S. cerevisiae deletion strains, locus YPL055C, strain LGE1, hits give low values
[26] = S. cerevisiae deletion strains, locus YPL241C, strain CIN2, hits give low values
[27] = S. cerevisiae deletion strains, locus YPR135W, strain CTF4, hits give low values
[28] = S. cerevisiae strains, strain wild type, hits give low values

Measured: normalized growth

Cc1onc(-c2ccccc2Cl)c1C(=O)N1CCCN2C(=O)c3ccccc3C21 (stereo not drawn)
inactive: [1] 1 | [2] 0.989 | [3] 0.985 | [4] 0.963 | [5] 0.971 | [6] 1.01 | [7] 0.994 | [8] 0.942 | [9] 0.987 | [10] 1.01 | [11] 0.968 | [12] 1.03 | S. cerevisiae deletion strains, locus YKL190W, strain CNB1, hits give low values 1 | [13] 0.995 | [14] 0.985 | [15] 1.01 | [16] 0.995 | [17] 1 | [18] 1.01 | [19] 0.999 | [20] 0.992 | S. cerevisiae deletion strains, locus YNL128W, strain TEP1, hits give low values 0.991 | [21] 0.972 | [22] 0.998 | [23] 1 | [24] 0.993 | [25] 1.01 | [26] 0.987 | [27] 0.931

CCCCC(=O)O[C@]1(C(=O)CO)CCC2C3CCC4=CC(=O)CC[C@]4(C)C3[C@@H](O)C[C@@]21C (stereo partly drawn)
inactive: S. cerevisiae deletion strains, locus YAL021C, strain ccr4, hits give low values 0.974 | S. cerevisiae deletion strains, locus YAL026C, strain drs2, hits give low values 0.982 | S. cerevisiae deletion strains, locus YAL030W, strain snc1, hits give low values 0.976 | S. cerevisiae deletion strains, locus YBL061C, strain skt5, hits give low values 0.988 | S. cerevisiae deletion strains, locus YBR009C, strain hhf1, hits give low values 0.985 | S. cerevisiae deletion strains, locus YBR023C, strain chs3, hits give low values 0.987 | S. cerevisiae deletion strains, locus YBR171W, strain sec66, hits give low values 0.976 | S. cerevisiae deletion strains, locus YBR231C, strain swc5, hits give low values 0.979 | S. cerevisiae deletion strains, locus YBR279W, strain paf1, hits give low values 0.989 | S. cerevisiae deletion strains, locus YCL011C, strain gbp2, hits give low values 0.963 | S. cerevisiae deletion strains, locus YCL016C, strain dcc1, hits give low values 0.981 | [3] 0.983 | S. cerevisiae deletion strains, locus YCL069W, strain vba3, hits give low values 0.985 | S. cerevisiae deletion strains, locus YCR088W, strain abp1, hits give low values 0.991 | S. cerevisiae deletion strains, locus YDL005C, strain med2, hits give low values 0.979 | S. cerevisiae deletion strains, locus YDL040C, strain nat1, hits give low values 0.981 | S. cerevisiae deletion strains, locus YDR001C, strain nth1, hits give low values 0.987 | S. cerevisiae deletion strains, locus YDR069C, strain doa4, hits give low values 0.973 | S. cerevisiae deletion strains, locus YDR137W, strain rgp1, hits give low values 0.939 | S. cerevisiae deletion strains, locus YDR159W, strain sac3, hits give low values 0.97 | S. cerevisiae deletion strains, locus YDR195W, strain ref2 0.933 | S. cerevisiae deletion strains, locus YDR297W, strain sur2, hits give low values 0.981 | S. cerevisiae deletion strains, locus YDR334W, strain swr1, hits give low values 0.947 | S. cerevisiae deletion strains, locus YDR335W, strain msn5, hits give low values 0.975 | S. cerevisiae deletion strains, locus YDR392W, strain spt3, hits give low values 0.968 | S. cerevisiae deletion strains, locus YEL003W, strain gim4, hits give low values 0.997 | S. cerevisiae deletion strains, locus YEL037C, strain rad23, hits give low values 0.97 | S. cerevisiae deletion strains, locus YEL061C, strain CIN8 (second series), hits give low values 0.98 | S. cerevisiae deletion strains, locus YER015W, strain faa2, hits give low values 0.972 | S. cerevisiae deletion strains, locus YER016W, strain bim1, hits give low values 0.974 | S. cerevisiae deletion strains, locus YER111C, strain swi4, hits give low values 0.981 | S. cerevisiae deletion strains, locus YER155C, strain BEM2 (second series), hits give low values 0.981 | S. cerevisiae deletion strains, locus YFR010W, strain ubp6, hits give low values 0.957 | S. cerevisiae deletion strains, locus YGL167C, strain pmr1, hits give low values 0.976 | S. cerevisiae deletion strains, locus YGL173C, strain kem1, hits give low values 0.964 | S. cerevisiae deletion strains, locus YGL227W, strain vid30, hits give low values 0.984 | S. cerevisiae deletion strains, locus YGL240W, strain doc1, hits give low values 0.973 | S. cerevisiae deletion strains, locus YGL253W, strain hxk2, hits give low values 0.976 | S. cerevisiae deletion strains, locus YHR013C, strain ard1, hits give low values 0.972 | S. cerevisiae deletion strains, locus YHR027C, strain rpn1, hits give low values 0.974 | [8] 0.987 | S. cerevisiae deletion strains, locus YHR079C, strain IRE1, hits give low values 0.994 | S. cerevisiae deletion strains, locus YHR142W, strain chs7, hits give low values 0.941 | S. cerevisiae deletion strains, locus YJL092W, strain hpr5, hits give low values 0.984 | S. cerevisiae deletion strains, locus YJL095W, strain BCK1 (second series), hits give low values 0.976 | S. cerevisiae deletion strains, locus YJL095W, strain BCK1, hits give low values 0.998 | S. cerevisiae deletion strains, locus YJL115W, strain asf1, hits give low values 0.952 | S. cerevisiae deletion strains, locus YJL129C, strain trk1, hits give low values 0.954 | S. cerevisiae deletion strains, locus YJL154C, strain vps35, hits give low values 0.982 | S. cerevisiae deletion strains, locus YJL164C, strain tpk1, hits give low values 0.984 | S. cerevisiae deletion strains, locus YJL166W, strain qcr8, hits give low values 0.985 | [10] 0.992 | S. cerevisiae deletion strains, locus YJR066W, strain TOR1, hits give low values 0.943 | S. cerevisiae deletion strains, locus YKL160W, strain elf1, hits give low values 0.983 | S. cerevisiae deletion strains, locus YKR026C, strain gcn3, hits give low values 0.969 | S. cerevisiae deletion strains, locus YKR091W, strain srl3, hits give low values 0.98 | S. cerevisiae deletion strains, locus YLL001W, strain dnm1, hits give low values 0.96 | S. cerevisiae deletion strains, locus YLL026W, hits give low values 0.975 | S. cerevisiae deletion strains, locus YLL041C, strain sdh2, hits give low values 0.979 | S. cerevisiae deletion strains, locus YLR027C, strain aat2, hits give low values 0.978 | S. cerevisiae deletion strains, locus YLR113W, strain HOG1, hits give low values 0.986 | S. cerevisiae deletion strains, locus YLR221C, strain rsa3, hits give low values 0.988 | S. cerevisiae deletion strains, locus YLR258W, strain gsy2, hits give low values 0.989 | S. cerevisiae deletion strains, locus YLR262C, strain YPT6 (second series), hits give low values 0.966 | S. cerevisiae deletion strains, locus YLR320W, strain mms22, hits give low values 0.977 | S. cerevisiae deletion strains, locus YLR342W, strain FKS1, hits give low values 0.981 | S. cerevisiae deletion strains, locus YLR357W, strain rsc2, hits give low values 0.971 | S. cerevisiae deletion strains, locus YLR370C, strain arc18, hits give low values 0.981 | S. cerevisiae deletion strains, locus YLR384C, strain iki3, hits give low values 0.979 | S. cerevisiae deletion strains, locus YML120C, strain ndi1, hits give low values 0.973 | S. cerevisiae deletion strains, locus YMR058W, strain fet3, hits give low values 0.974 | S. cerevisiae deletion strains, locus YMR125W, strain sto1, hits give low values 0.961 | S. cerevisiae deletion strains, locus YMR129W, hits give low values 0.979 | S. cerevisiae deletion strains, locus YMR205C, strain PFK2, hits give low values 0.997 | S. cerevisiae deletion strains, locus YMR231W, strain pep5, hits give low values 0.98 | S. cerevisiae deletion strains, locus YNL071W, strain lat1, hits give low values 0.979 | S. cerevisiae deletion strains, locus YNL183C, strain NPR1, hits give low values 0.942 | S. cerevisiae deletion strains, locus YNL209W, strain ssb2, hits give low values 0.98 | S. cerevisiae deletion strains, locus YNL248C, strain rpa49, hits give low values 0.946 | S. cerevisiae deletion strains, locus YNL322C, strain KRE1 (second series), hits give low values 0.959 | S. cerevisiae deletion strains, locus YNR049C, strain mso1, hits give low values 0.98 | S. cerevisiae deletion strains, locus YOR001W, strain rrp6, hits give low values 0.98 | S. cerevisiae deletion strains, locus YOR070C, strain gyp1, hits give low values 0.994 | S. cerevisiae deletion strains, locus YOR080W, strain dia2, hits give low values 0.975 | S. cerevisiae deletion strains, locus YOR083W, strain WHI5, hits give low values 0.98 | S. cerevisiae deletion strains, locus YOR106W, strain vam3, hits give low values 0.977 | S. cerevisiae deletion strains, locus YOR231W, strain MKK1, hits give low values 0.976 | S. cerevisiae deletion strains, locus YOR265W, strain rbl2, hits give low values 0.977 | S. cerevisiae deletion strains, locus YOR270C, strain vph1, hits give low values 0.869 | S. cerevisiae deletion strains, locus YOR290C, strain snf2, hits give low values 0.991 | S. cerevisiae deletion strains, locus YPL051W, strain arl3, hits give low values 1 | S. cerevisiae deletion strains, locus YPL078C, strain atp4, hits give low values 0.971 | S. cerevisiae deletion strains, locus YPL106C, strain sse1, hits give low values 0.957 | S. cerevisiae deletion strains, locus YPL240C, strain hsp82, hits give low values 0.972 | S. cerevisiae deletion strains, locus YPL256C, strain CLN2, hits give low values 0.972

COc1ccccc1N1CCN(CCCCNS(=O)(=O)c2cccc3c(N(C)C)cccc23)CC1
inactive: [1] 0.944 | S. cerevisiae deletion strains, locus YAL040C, strain CLN3, hits give low values 0.979 | S. cerevisiae deletion strains, locus YCL061C, strain MRC1 (second series), hits give low values 0.976 | S. cerevisiae deletion strains, locus YDR363W, strain ESC2, hits give low values 0.939 | S. cerevisiae deletion strains, locus YER002W, strain NOP16, hits give low values 0.999 | [7] 0.997 | [12] 0.955 | [19] 0.979 | [20] 0.994 | [21] 0.989 | S. cerevisiae deletion strains, locus YNL175C, strain NOP13, hits give low values 1.02 | S. cerevisiae deletion strains, locus YNL197C, strain WHI3, hits give low values 0.99 | S. cerevisiae deletion strains, locus YNL224C, strain SQS1, hits give low values 1.04 | [23] 0.951 | S. cerevisiae deletion strains, locus YOR083W, strain WHI5 (second series), hits give low values 1.02

CCOC(=O)c1cnn(-c2ccc(F)cc2)c1N
inactive: [1] 0.99 | [2] 0.992 | [4] 0.984 | S. cerevisiae deletion strains, locus YDL134C, strain PPH21, hits give low values 1 | [5] 0.866 | [6] 0.984 | [7] 0.998 | S. cerevisiae deletion strains, locus YGR229C, strain SMI1, hits give low values 0.987 | [8] 1.07 | [9] 0.967 | [10] 0.989 | [11] 0.994 | [12] 0.9 | [13] 1.04 | [14] 0.995 | [15] 0.919 | [16] 1.04 | [17] 0.938 | [18] 0.995 | [19] 0.991 | [21] 0.974 | [22] 0.966 | [23] 0.987 | [24] 0.973 | [25] 0.869 | [26] 1.06 | [27] 0.844 | [28] 0.993

CCOC(=O)c1cnn(-c2ccc(N)cc2)c1C(F)(F)F
active: [8] 0.378 | [13] 0.429 | [15] 0.695 | [16] 0.472 | [17] 0.848
inactive: [1] 0.979 | [2] 0.992 | [3] 0.979 | [4] 0.992 | [5] 1.02 | [6] 0.918 | [7] 1.01 | [9] 1.02 | [11] 0.983 | [12] 1.04 | [14] 0.996 | [18] 0.99 | [19] 0.994 | [21] 0.984 | [22] 0.861 | [23] 1.01 | [24] 0.936 | [25] 0.91 | [26] 0.871 | [27] 0.797 | [28] 0.977
